Measured values reported in PubChem BioAssay (NCATS).
Inconclusive results are not listed. The source made the active and inactive calls. The call rests on the fitted dose curve; in most records, active means well fitted curve in the direction sought with a large enough effect; inconclusive means small, poorly fitted or top-dose-only effect, or another doubt; inactive means no such curve, though single readings can be large; an effect the other way counts as inactive or inconclusive.

Tests used:
MCC-13 = assay: qHTS assay to identify novel small-molecules to repurpose for Merkel cell carcinoma treatment (AID 1296009); settings: MCC and control cell lines, CellTiter-Glo viability, 72 h; series mostly up to 46 µM; further: nearly all actives have a fitted effect of over 60% in size
How it was run: (§1)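 After compound transfer in DMSO, plates were kept 72 hr at 37 degree celsius. Luminescent ATP signal from CellTiter-Glo served as viability measure, normalized against DMSO and no-cell controls.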

MCC-26 = assay: as above; settings: MCC and control cell lines, CellTiter-Glo viability, 72 h; series mostly up to 46 µM
How it was run: as §1

MKL-1 = assay: as above; settings: MCC and control cell lines, CellTiter-Glo viability, 72 h; series mostly up to 46 µM
How it was run: as §1

MKL-2 = assay: as above; settings: MCC and control cell lines, CellTiter-Glo viability, 72 h; series mostly up to 46 µM
How it was run: as §1

UISO = assay: as above; settings: MCC and control cell lines, CellTiter-Glo viability, 72 h; series mostly up to 46 µM
How it was run: as §1

WaGa = assay: as above; settings: MCC and control cell lines, CellTiter-Glo viability, 72 h; series mostly up to 46 µM
How it was run: as §1

CAOV3 = assay: Primary qHTS to identify gynecologic anti-cancer compounds using libraries of approved drugs and bioactive compounds (AID 1345084); settings: Gynecologic cancer cell panel viability, ATPlite luminescence, 48 h; series mostly up to 57.5 µM; further: nearly all actives have a fitted effect of over 55% in size
How it was run: (§2)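 Five-concentration response, 48 h; readout is ATP-driven luciferase luminescence.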

CASKI = assay: as above; settings: Gynecologic cancer cell panel viability, ATPlite luminescence, 48 h; series mostly up to 57.5 µM
How it was run: as §2

Es-2 = assay: as above; settings: Gynecologic cancer cell panel viability, ATPlite luminescence, 48 h; series mostly up to 57.5 µM
How it was run: as §2

HeLa = assay: as above; settings: Gynecologic cancer cell panel viability, ATPlite luminescence, 48 h; series mostly up to 57.5 µM
How it was run: as §2

Hek293T = assay: as above; settings: Gynecologic cancer cell panel viability, ATPlite luminescence, 48 h, control line for the selectivity index; series mostly up to 57.5 µM
How it was run: as §2

JEG-3 = assay: as above; settings: Gynecologic cancer cell panel viability, ATPlite luminescence, 48 h; series mostly up to 57.5 µM
How it was run: as §2

OV90 = assay: as above; settings: Gynecologic cancer cell panel viability, ATPlite luminescence, 48 h; series mostly up to 57.5 µM
How it was run: as §2

PA-1 = assay: as above; settings: Gynecologic cancer cell panel viability, ATPlite luminescence, 48 h; series mostly up to 57.5 µM
How it was run: as §2

Tov-21-G = assay: as above; settings: Gynecologic cancer cell panel viability, ATPlite luminescence, 48 h; series mostly up to 57.5 µM
How it was run: as §2

Tov112D = assay: as above; settings: Gynecologic cancer cell panel viability, ATPlite luminescence, 48 h; series mostly up to 57.5 µM
How it was run: as §2

[1] = Drug repurposing screens with cells derived from glioblastoma tumor samples (AID 1345199); settings: GBM patient neurospheres viability, ATP luminescence, 48 h; for Potency: tumour line A; on all read-outs here: nearly all actives have a fitted effect of over 40% in size
How it was run: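 Four patient lines of CD133+ GBM neurospheres were screened at several concentrations; hits were retested in those lines plus three slower-growing GBM lines, using 48-hour treatment and ATP-based viability.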

C33A = assay: Primary qHTS to identify gynecologic anti-cancer compounds using libraries of approved drugs and bioactive compounds (AID 1345084); settings: Gynecologic cancer cell panel viability, ATPlite luminescence, 48 h; series mostly up to 57.5 µM; further: nearly all actives have a fitted effect of over 55% in size
How it was run: as §2

SKOV3 = assay: as above; settings: Gynecologic cancer cell panel viability, ATPlite luminescence, 48 h; series mostly up to 57.5 µM
How it was run: as §2

[2] = at 45.9 µM (top of the series), tumour line B
[3] = at 45.9 µM (top of the series), tumour line D
On the % scale 0 is the no-effect control and ±100 the full control effect; potency means the concentration at half of the fitted maximal effect.

O=C(N[C@H]1N=C(c2ccccc2F)c2cccc3c2N(CC3)C1=O)c1cc2ccccc2[nH]1
inactive: Potency (MCC-13) | Potency (MCC-26) | Potency (MKL-1) | Potency (MKL-2) | Potency (UISO) | Potency (WaGa) | Potency (CAOV3) | Potency (CASKI) | Potency (Es-2) | Potency (HeLa) | Potency (Hek293T) | Potency (JEG-3) | Potency (OV90) | Potency (PA-1) | Potency (Tov-21-G) | Potency (Tov112D) | activity, negative = cell killing [1, 2] 9.35%

O=C(NC(=O)c1c(F)cccc1F)Nc1cc(Cl)c(OC(F)(F)C(F)C(F)(F)F)cc1Cl (centres undefined)
active: Potency [1] 7.94 µM
inactive: Potency (MCC-13) | Potency (MCC-26) | Potency (MKL-1) | Potency (UISO) | Potency (WaGa) | Potency (C33A) | Potency (CAOV3) | Potency (CASKI) | Potency (Es-2) | Potency (HeLa) | Potency (JEG-3) | Potency (OV90) | Potency (PA-1) | Potency (Tov-21-G) | Potency (Tov112D) | activity, negative = cell killing [1, 2] -8.74% | activity, negative = cell killing [1, 3] -27.5%

O=C(N[C@@H]1N=C(c2ccccc2F)c2cccc3c2N(CC3)C1=O)c1cc2ccccc2[nH]1
active: Potency (UISO) 2.99 µM | Potency (HeLa) 12.6 µM
inactive: Potency (MCC-13) | Potency (MCC-26) | Potency (MKL-1) | Potency (MKL-2) | Potency (WaGa) | activity, negative = cell killing [1, 2] -3.52% | activity, negative = cell killing [1, 3] -3.25%

C[C@@H]1CC[C@H]2[C@@H](C)C(=O)O[C@@H]3O[C@@]4(C)CC[C@@H]1[C@]32OO4
inactive: Potency (MCC-13) | Potency (MCC-26) | Potency (MKL-1) | Potency (MKL-2) | Potency (WaGa) | Potency (C33A) | Potency (CAOV3) | Potency (CASKI) | Potency (Es-2) | Potency (HeLa) | Potency (Hek293T) | Potency (JEG-3) | Potency (OV90) | Potency (PA-1) | Potency (SKOV3) | Potency (Tov-21-G) | Potency (Tov112D) | activity, negative = cell killing [1, 2] -29.6%

COc1cc(C[C@@H](C)N)c(OC)cc1Br
active: Potency [1] 35.5 µM
inactive: Potency (MCC-13) | Potency (MCC-26) | Potency (MKL-1) | Potency (MKL-2) | Potency (UISO) | Potency (WaGa) | Potency (C33A) | Potency (Es-2) | Potency (HeLa) | Potency (Hek293T) | Potency (JEG-3) | Potency (PA-1) | Potency (SKOV3) | Potency (Tov-21-G) | Potency (Tov112D) | activity, negative = cell killing ([1]; at 108 µM (top of the series), tumour line B) -21.6%

C#C[C@]1(O)C=C[C@H]2[C@@H]3CCC4=CC(=O)CC[C@@H]4[C@H]3CC[C@@]21CC
inactive: Potency (MCC-13) | Potency (MCC-26) | Potency (MKL-1) | Potency (MKL-2) | Potency (UISO) | Potency (WaGa) | Potency (C33A) | Potency (CASKI) | Potency (Es-2) | Potency (Hek293T) | Potency (JEG-3) | Potency (OV90) | Potency (PA-1) | Potency (SKOV3) | Potency (Tov-21-G) | Potency (Tov112D) | activity, negative = cell killing [1, 2] -6.47% | activity, negative = cell killing [1, 3] -10.7%
active: Potency (HeLa) 12.6 µM

O=c1n(Cl)c(=O)n(Cl)c(=O)n1Cl
inactive: Potency (MCC-13) | Potency (MCC-26) | Potency (MKL-1) | Potency (MKL-2) | Potency (UISO) | Potency (WaGa) | Potency (C33A) | Potency (CASKI) | Potency (Es-2) | Potency (HeLa) | Potency (Hek293T) | Potency (JEG-3) | Potency (OV90) | Potency (PA-1) | Potency (SKOV3) | Potency (Tov-21-G) | Potency (Tov112D) | activity, negative = cell killing [1, 2] -0.787% | activity, negative = cell killing [1, 3] 7.38%

CC[C@H]1C[C@H]2[C@@H]3CCC4=CC(=O)CC[C@@H]4[C@H]3CC[C@]2(C)[C@H]1O
inactive: Potency (MCC-13) | Potency (MCC-26) | Potency (MKL-1) | Potency (UISO) | Potency (WaGa) | Potency (CASKI) | Potency (Es-2) | Potency (JEG-3) | Potency (OV90) | Potency (Tov-21-G) | Potency (Tov112D)
active: Potency [1] 10 µM
